Measured values from PubChem BioAssay (NCI).
This is part of a sample that, as a whole, favours compounds with a hit. Of some 83,000 tested, about 20% had one in any assay.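 Testing used 96-well plates and a 48-hour single-concentration exposure. Example: -40 means 40% of the starting cells died.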 Values without a mark were called inactive. Activity calls are given as the source filed them. Rule for the calls: active = growth percent below 10; inactive = the rest.

Key:
Experiment in all cases: NCI-60 one-dose screen, 48 h (100 = growth as untreated, 0 = no growth, -100 = all killed)
Details in all cases: 10 µM unless noted
HCT-15 colon = tested on: HCT-15 colon
HT29 colon = tested on: HT29 colon
SNB-75 CNS = tested on: SNB-75 CNS
SNB-19 CNS = tested on: SNB-19 CNS
U251 CNS = tested on: U251 CNS
PC-3 prostate = tested on: PC-3 prostate
SK-MEL-5 melanoma = tested on: SK-MEL-5 melanoma
UACC-62 melanoma = tested on: UACC-62 melanoma
LOX IMVI melanoma = tested on: LOX IMVI melanoma
SK-MEL-28 melanoma = tested on: SK-MEL-28 melanoma

Row | Compound | growth (HCT-15 colon) | growth (HT29 colon) | growth (SNB-75 CNS) | growth (SNB-19 CNS) | growth (U251 CNS) | growth (PC-3 prostate) | growth (SK-MEL-5 melanoma) | growth (UACC-62 melanoma) | growth (LOX IMVI melanoma) | growth (SK-MEL-28 melanoma)
1 | C/C=C(\C)C(=O)N[C@H]1C(O)C[C@]2(C)C3CC[C@@]4(C)C(CC[C@@H]4C(C)N(C)C)C3CCC2C1O (stereo not given in full) | -28.6% (active) | 1.91% (active) | 74.5% | 104% | 52.3% | 45.5% | -41.3% (active) | 62.3% | -26.3% (active) | -7.39% (active)
2 | CCc1n(Cc2ccc3ccccc3n2)cc[n+]1Cc1ccc2ccccc2n1 | 92.2% | -4.83% (active) | 29.5% | 20.9% | 12.3% | 19% | -36.3% (active) | 12.4% | 26.1% | 15.9%
3 | COC(=O)c1c2c(c(C)[n+]([O-])c1C)C(=O)C(NCc1ccc(OC)cc1)=CC2=O | 9.67% (active) | 9.48% (active) | 127% | 5.27% (active) | -13.9% (active) | 4.67% (active) | -53.1% (active) | -27.9% (active) | 19% | 61.9%
4 | N#C/C(=C\c1ccc([N+](=O)[O-])cc1)n1nnc2cc(F)c(F)cc21 | -7.69% (active) | 0.57% (active) | 46.3% | 69% | 43.5% | -16% (active) | 81.3% | -43.7% (active) | -97.6% (active) | 101%
5 | COc1cccc(Nc2ncnc3cc(NC(=O)CCl)ccc23)c1 | -43.2% (active) | -79.5% (active) | -79.9% (active) | -38.6% (active) | -99.2% (active) | -80.3% (active) | -85.8% (active) | -67.5% (active) | -74.6% (active) | -33.7% (active)
6 | CCN1C2CCC1/C(=C\c1ccc(F)cc1)C(=O)/C2=C/c1ccc(F)cc1 | 30.4% | 23.7% | 40.6% | 51% | 21.2% | 38.5% | 48.2% | 35.7% | 19.7% | 72.5%
7 | Cc1ccc(CNc2ccc3nc(CCC(C)C)[nH]c3c2)cc1 | 79.5% | 92.4% | 86.4% | 89% | 91.8% | 77.9% | 97.8% | 90.7% | 94.5% | 98%
8 | Cc1c2cccnc2c(C)c2c1c1cc(CO)ccc1n2C | 18.7% | 16% | 45.5% | 21.1% | 14% | 31% | 30.6% | -16.6% (active) | 8.95% (active) | 30.6%
9 | Cc1ccc(C=C2C(=O)NC(=O)NC2=O)cc1 | 104% | 103% | 92.5% | 106% | 99% | 95.9% | 100% | 102% | 98.6% | 107%
10 | Cn1cc(-c2csc(-c3c[nH]c4ccc(F)cc34)n2)c2ccnc(Cl)c21 | 5.69% (active) | 29.8% | 77.5% | 91.4% | 49.6% | 62.1% | 63.2% | 70.6% | 67.5% | 93.5%
11 | Cc1cccc(N2CCC(=O)NC2=S)c1 | 107% | 113% | 92.5% | 99.4% | 104% | 98.3% | 101% | 96.4% | 97.2% | 110%
12 | CN1CCN(C(=O)C(C)(C)c2ccc(C(=O)Nc3cn4cc(-c5ccncc5)ccc4n3)cc2)CC1 | 2.11% (active) | 6.49% (active) | -5.48% (active) | 9.14% (active) | 16% | 25.7% | -98.2% (active) | -31.3% (active) | -19.9% (active) | 7.28% (active)
13 | CC1(C)N=C(N)N=C(N)N1c1ccc(CCCCc2ccccc2)c(Cl)c1 | 20.5% | -11.2% (active) | 18.3% | 21.4% | 3.58% (active) | 6.3% (active) | -76.1% (active) | 8.84% (active) | 8.69% (active) | 25.2%
14 | COC(=O)/C=C1/SC(=Nc2ccc([N+](=O)[O-])cc2)N(CCc2c[nH]c3ccc(O)cc23)C1=O | 46.9% | 42.6% | 54.4% | 40.3% | 36.3% | 38.6% | 50.5% | 30.1% | -21.9% (active) | 52.7%
15 | C#COc1cccc(Nc2ncnc3cc(NC(=O)[C@@H](C)Cl)ccc23)c1 | 11.6% [6.25 µM] | 0.0167% [6.25 µM] (active) | -7.9% [6.25 µM] (active) | 19.3% [6.25 µM] | 4.37% [6.25 µM] (active) | 8.91% [6.25 µM] (active) | 14.2% [6.25 µM] | 24.9% [6.25 µM] | 11.4% [6.25 µM] | 38% [6.25 µM]
16 | NS(=O)(=O)c1ccc(C(=O)NN2C(=O)c3c(Br)c(Br)c(Br)c(Br)c3C2=O)cc1 | 99.5% | 109% | 77.8% | 101% | 98% | 100% | 103% | 99.5% | 95.1% | 109%
17 | COc1ccc(/C=C/C(c2cc(OC)c(OC)c(OC)c2)n2cncn2)cc1 (stereo not given) | 31.1% | 4.96% (active) | 51.3% | 49% | 31.8% | 31.2% | 33% | 33.8% | 50% | 62.6%
18 | O=C(CCl)NNc1nccc(Nc2ccc(S(=O)(=O)Nc3ccncc3)cc2)n1 | 22.2% | 27.4% | 54.7% | 31.1% | -9.06% (active) | 56% | 7.95% (active) | 31.4% | 17.6% | 53.7%
19 | Nc1[nH]n2cc(-c3ccc(F)cc3)nc2c1N=Nc1ccc(S(N)(=O)=O)cc1 | 60.4% | 83.6% | 56.4% | 86.4% | 76.4% | 80.6% | 76.9% | 71.4% | 64.5% | 84.8%
20 | CCN1CCN(CCNc2nccc(-c3c(-c4ccc(F)c(OC)c4)nc4sccn34)n2)S1(=O)=O | 94.6% | 73.1% | 74% | 93% | 76.8% | 74.1% | 41.4% | 15.5% | 40.3% | 27.2%
21 | N=c1c(S(=O)(=O)c2ccccc2)cc2c(=O)n3ccccc3nc2n1CC1CCCO1 (stereo not given) | 119% | 120% | 73.9% | 103% | 108% | 95.3% | 99.7% | 99.8% | 98.7% | 108%
22 | CC1(C)NCCC[C@]2(C)[C@H]3CC[C@H]4[C@H]5[C@H](C(=O)/C=C/c6cccnc6)CCC[C@]5(CO)CC[C@@]4(C)[C@]3(C)CC[C@@H]12 | 33.5% | 3.84% (active) | 75.8% | 72.2% | 11% | 59.4% | 87% | 96.7% | 13% | 93.6%
23 | O=C(Cc1ccccc1)Nc1cccc(N=Cc2ccccc2O)c1 | 102% | 113% | 73.8% | 99.2% | 94.3% | 93.4% | 106% | 101% | 100% | 111%
24 | CC1(C)[C@@H](O[C@@H]2OC[C@@H](O[C@@H]3O[C@H](CO)[C@@H](O)[C@H](O)[C@H]3O[C@@H]3OC[C@@H](O)[C@H](O)[C@H]3O)[C@H](O)[C@H]2O[C@@H]2O[C@H](CO)[C@@H](O)[C@H](O)[C@H]2O)CC[C@]2(C)[C@H]3CC[C@]45OC[C@@]6(CC[C@](C)(C=O)C[C@H]64)[C@H](O)C[C@@]5(C)[C@]3(C)CC[C@@H]12 | -46.4% (active) | -85.3% (active) | -78.5% (active) | -68.4% (active) | -89.8% (active) | -85.1% (active) | -27.7% (active) | -71.8% (active) | -73.2% (active) | -76.4% (active)
25 | CC/C=C\C[C@H](O)C/C=C1/C(=O)C=C[C@@H]1C/C=C\CCCC(=O)O | 74.6% | 47.9% | 88.9% | 65% | 3.29% (active) | 61.3% | 60.3% | 27.7% | 17.4% | 54.4%
